Assay results reported in PubChem BioAssay AID493191 (Broad Institute, 2011).
Screen size: about 1,300 compounds; about 330 (25%) were called active. The list is a sample of the results. Potency and affinity values are given separately. Values without a mark were called inactive. The rule behind the calls is not given here.

Experiment: MALME3 melanoma cell viability loss, dose response, orthogonal assay for MITF inhibitor project, CellTiter-Glo, cherry-picked (AID 493191)
Settings: CellTiter-Glo luminescence, 24 h; series mostly up to 35 µM; activity change, negative = inhibition: at the top concentration

Point of comparison: `Cc1ccc2c(C(=O)CCl)c(C)[nH]c2c1`, “activity change, negative = inhibition” value -26.6%. Against it:
- O=C(Nc1ccc(F)cc1F)c1cc2ccccc2oc1=O — higher, 6.79%
- COc1ccc(C(=O)CN2Cc3ccccc3C2=N)cc1 — higher, -7.91%
- O=C(Nc1ccccc1)O/N=C/c1ccc(F)cc1 — higher, -5.62%
- CC1(C)Cc2c(sc(NC(=O)c3ccc4ncsc4c3)c2C(N)=O)C(C)(C)N1 — higher, -0.009%
- CCCN(CCC)C1=CC(=[N+]2CCCC2)CC(C)(C)C1 — higher, -17.8%
- O=C(N/N=C/c1ccc(F)cc1)c1c(O)c2ccccc2[nH]c1=O — higher, -2.15%
- CC(C)C(=O)Nc1cccc(NC(=O)c2cc3ccccc3o2)c1 — higher, -6.15%
- Cc1ccc(NC(=O)c2cc3ccccc3oc2=O)cc1S(=O)(=O)N(C)C — lower, -37.5%
- Cc1ccc(-c2nc(C#N)c(NCc3ccco3)o2)cc1 — higher, -2.18%
- Cc1ccc2c(COC(=O)c3n[nH]c4ccccc34)cc(=O)oc2c1 — higher, -17.5%
- N#C/C(C(=O)c1ccccc1)=C1/CCCCCN1 — higher, -9.1%
- COc1ccc2c(c1OC)C(=O)N(c1ccc(C)cc1)C2 — higher, -3.44%
- CCOc1cc(/C=C(/C#N)c2ccc(Cl)cc2)cc(Cl)c1OCC(=O)O — higher, 13.5%
- O=C(Nc1ccc2nc3n(c(=O)c2c1)CCCCC3)c1cc([N+](=O)[O-])ccc1F — higher, -16%
- CC(C)(C)C(=O)Nc1cc2nn(-c3ccccc3)nc2cc1Cl — higher, -14.6%
- Oc1ccc(-c2nnc(SCC3CCCCC3)o2)cc1 — higher, -10.5%
- CC(=O)c1cccc(Nc2nc(-c3cccnc3)cs2)c1 — higher, -5.43%
- CCOc1cc(/C=C\[N+](=O)[O-])ccc1OCC(=O)N1CCOCC1 — lower, -26.9%
- C/C(=N/Nc1nc(C)c(C)s1)c1cccc([N+](=O)[O-])c1 — higher, -0.825%
- CCOc1ccccc1NC(=O)C1C2CCC(O2)C1C(=O)O (centres undefined) — higher, 22.9%
- Cc1cc(/C(N)=N/OC(=O)Nc2ccc(Cl)cc2)no1 — higher, 0.994%
- COc1ccccc1/C=C/C=N/NC(=O)c1cccs1 — higher, 9.36%
- Cc1ccccc1OCC(=O)Nc1cccc(C(=O)O)c1 — higher, 6.99%
- COc1cccc(/C=N/NC(=O)c2cccs2)c1 — higher, 4.46%
- COc1ccc(NC(=O)c2cc3ccccc3oc2=O)c(OC)c1 — higher, -10.4%
- COc1ccc(-c2noc(-c3cccs3)n2)cc1OC — higher, 3.3%
- N#CCSc1nc2ccccc2c2nc3ccccc3n12 — lower, -38.1%
- CC1(C)CC(=O)c2cnc(N3CCc4ccccc43)nc2C1 — higher, 5.14%
- Cc1cc(C(=O)CSc2nnc3ccccn23)c(C)n1-c1ccccc1 — higher, -10.4%
- COc1ccccc1N(C(=O)CCl)c1cn(C(C)=O)c2ccccc12 — higher, -13.6%
- Cn1cc(C(=O)CCl)c2ccccc21 — lower, -33.3%
- O=C(Nc1ccc(OC(F)(F)F)cc1)c1[nH]ncc1[N+](=O)[O-] — higher, -0.947%
- COC(=O)c1c(C)[nH]c(/C=N/Nc2ccccc2)c1C — higher, -7.12%
- COCc1nc(-c2ccc(-c3ccccc3)nc2OC)no1 — higher, 12.8%
- C/C(=N\Nc1nccnc1Cl)c1ccc(O)c(C)c1 — higher, -5.53%
- Nc1ccc2c(c1)OC1(CCCC1)O2 — higher, 4.5%
- COc1cc(OC)cc(-c2oc(=O)c3cc(OC)c(OC)cc3c2C(F)(F)F)c1 — higher, 6.56%
- CC(C)(C)c1ccc(C(=O)Nc2ccc(CC(=O)O)cc2)o1 — higher, -8.99%
- COc1c(C)cccc1C(=O)Nc1ccc(N2CCN(S(C)(=O)=O)CC2)cc1 — higher, 2.37%
- CC1CCN(c2ccc(NC(=O)c3cccnc3)cc2)CC1 — higher, 2.45%
- CN1CCN(c2ccc(NC(=S)NC(=O)c3cccc4ccccc34)cc2)CC1 — higher, -22.1%
- CCCCOC(=O)Nc1ccc2c(C)cc(=O)oc2c1 — higher, -7.25%
- CC(C)N=C(NS(=O)(=O)c1ccccc1)C(Cl)(Cl)Cl — higher, -23.1%
- CC(=O)Oc1ccc(C)cc1-n1nc2ccccc2n1 — higher, -8.62%
- NC(=O)c1ccccc1NC(=O)/C=C/c1cccc(Cl)c1 — higher, 3.67%
- Nc1ccc(-c2ncc(-c3ccccc3)o2)cc1 — higher, 8.17%
- N#C/C(=C\c1c[nH]c2ccccc12)C(=O)NC1CC1 — higher, 8.25%
- Cc1ccc(NC(=O)c2cc3cccc([N+](=O)[O-])c3[nH]2)cc1 — higher, -4.99%
- ClC1(Cl)CC1CSc1nnc(-c2ccncc2)o1 (centres undefined) — higher, -0.215%
- COc1cc(SC)ccc1C(=O)Nc1ccc(Br)cn1 — higher, -19.4%
- COc1ccc(-n2ncc3c(N4CCCCC4)ncnc32)cc1 — higher, -26.4%
- Cc1ccc(C(=O)c2coc3ccc(O)c(Cl)c23)cc1 — higher, -7.8%
- COc1cccc(-c2ccc3c(N)c(C(=O)NC4CC4)sc3n2)c1 — higher, 6.5%
- Cc1ccc(S(=O)(=O)CC(CN2CCCCC2)N2CCCCC2)cc1 (centres undefined) — higher, 6.97%
- O=S(=O)(CC(CN1CCCCC1)N1CCCCC1)c1ccc2ccccc2c1 (centres undefined) — higher, -17%
- C=CCC(Nc1ccccc1)C12C=CC(O1)C(C(=O)OC)=C2C(=O)OC (centres undefined) — higher, -24.4%
- Cc1ccc(C)c(-n2c3nc(=O)[nH]c(=O)c-3cc3cc([N+](=O)[O-])ccc32)c1 — higher, 11.9%
- COc1ccc(C2C(C#N)=C(N)Oc3c2oc(CO)cc3=O)cc1 (centres undefined) — higher, -3.32%
